According to the supplement of paper PMC10646978:
± gives the standard deviation.

Key:
Details in all cases: modulator concentration 10 µM
[1] = system: RAW-Dual (murine macrophage reporter line); experiment: NF-kB reporter (SEAP) activity fold change vs agonist alone; higher = enhanced NF-kB activity
Outline: (§1)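 RAW-Dual murine macrophage reporter cells were plated at 50 000 per well in 384-well plates, pin-transferred compound to 10 μM final, and pre-incubated for 1 hour at 37 °C before a PRR agonist was added and the cells incubated overnight. NF-κB activity was read from supernatant SEAP with QUANTI-Blue at 620 nm absorbance, and IRF activity from Lucia luciferase with QUANTI-Luc by luminescence. Each signal was expressed as fold change by dividing by the mean agonist-only control on the same plate. Two replicate plates were averaged, with errors obtained by propagation.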

[2] = system: RAW-Dual (murine macrophage reporter line); experiment: IRF reporter (Lucia luciferase) activity fold change vs agonist alone; higher = enhanced IRF activity
Outline: as §1

[3] = system: RAW-Dual (murine macrophage reporter line); experiment: viability score (confluency relative to resting cells, overnight) (fraction); higher = more viable, active = viable (0.7 or more)
Outline: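 Two confluency masks, generated with IncuCyte software over all imaged wells, were applied to IncuCyte images of RAW-Dual macrophages. The cells, in 384-well plates, had been exposed overnight to 10 μM final compound. The viability score is confluency as a fraction of resting cells, and a compound met the cutoff only with both masks above 70% of resting cells.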

[4] = agonist: CpG ODN 1826 0.5 ug/mL

SMILES | NF-kB reporter [1, 4] | NF-kB reporter ([1]; agonist: LPS 0.1 ug/mL) | NF-kB reporter ([1]; agonist: MPLA […]) | IRF reporter ([2]; agonist: 3'3'-cGAMP 10 ug/mL) | IRF reporter ([2]; agonist: LPS 0.1 ug/mL) | IRF reporter ([2]; agonist: MPLA […]) | viability score [3]
O=[N+]([O-])c1ccc2nc(S)sc2c1 | 0.847 ± 0.068 | 1.11 ± 0.15 | 1.11 ± 0.027 | 0.82 ± 0.082 | 0.986 ± 0.12 | 1.03 ± 0.15 | 0.992 (active)
CCCCS(=O)(=O)N[C@@H](Cc1ccc(OCCCCC2CCNCC2)cc1)C(=O)O.Cl.O | 1.2 ± 0.34 | 1.05 ± 0.057 | 0.987 ± 0.075 | 0.907 ± 0.035 | 1.14 ± 0.23 | 1.26 ± 0.12 | 0.99 (active)
O=C(O)CCCCC1CCSS1 (centres undefined) | 0.761 ± 0.034 | 0.968 ± 0.077 | 1.05 ± 0.056 | 1.03 ± 0.047 | 1.33 ± 0.33 | 1.51 ± 0.52 | 0.978 (active)
Cc1[nH]c(/C=C2\C(=O)Nc3ccccc32)c(C)c1CCC(=O)O | 0.716 ± 0.18 | 0.853 ± 0.11 | 0.812 ± 0.048 | 0.618 ± 0.021 | 0.956 ± 0.24 | 0.98 ± 0.18 | 0.993 (active)
CC(=O)N1N=C(c2ccc(N(C)C)cc2)CC1c1ccccc1 (centres undefined) | 0.932 ± 0.08 | 1.04 ± 0.073 | 1.01 ± 0.047 | 0.794 ± 0.048 | 1.01 ± 0.042 | 1.1 ± 0.072 | 1 (active)
CCOc1ccc2nc(SC3CC(=O)N(c4cccc(Cl)c4)C3=O)sc2c1 (centres undefined) | 0.954 ± 0.091 | 1.04 ± 0.058 | 0.785 ± 0.047 | 0.778 ± 0.046 | 1.11 ± 0.079 | 1.04 ± 0.16 | 1.01 (active)
Cc1ccc(-n2ncc3c(Nc4cccc(C)c4)ncnc32)cc1 | 0.987 ± 0.2 | 1.14 ± 0.098 | 1.02 ± 0.1 | 0.938 ± 0.05 | 1.09 ± 0.23 | 1.19 ± 0.15 | 0.995 (active)
Cl.N=C1CCCN1Cc1[nH]c(=O)[nH]c(=O)c1Cl | 1.46 ± 0.062 | 0.379 ± 0.037 | 0.688 ± 0.06 | 0.423 ± 0.028 | 0.796 ± 0.23 | 0.995 ± 0.31 | 0.961 (active)
CCOC(=O)C1=CC2(CC)CCCN3CCc4c(n1c1ccccc41)C32 (centres undefined) | 0.79 ± 0.061 | 0.928 ± 0.078 | 0.915 ± 0.09 | 0.963 ± 0.032 | 1.3 ± 0.13 | 1.4 ± 0.21 | 1.03 (active)
CNCCCC12CCC(c3ccccc31)c1ccccc12.Cl | 0.507 ± 0.083 | 1.1 ± 0.24 | 1.32 ± 0.074 | 0.542 ± 0.038 | 1.36 ± 0.34 | 2.48 ± 0.34 | 0.29 (inactive)
CN1C(=O)C(=Cc2cccc3ccccc23)SC1=S | 0.909 ± 0.21 | 1.04 ± 0.088 | 0.949 ± 0.073 | 0.939 ± 0.024 | 1.26 ± 0.22 | 1.33 ± 0.15 | 0.998 (active)
Cc1cc(C#N)cc(C)c1Oc1nc(Nc2ccc(C#N)cc2)nc(N)c1Br | 1.15 ± 0.049 | 1.3 ± 0.1 | 1.5 ± 0.14 | 1.39 ± 0.21 | 1.05 ± 0.24 | 1.28 ± 0.42 | 0.97 (active)
COc1c(C)c2c(c(O)c1C/C=C(\C)CCC(=O)O)C(=O)OC2 | 0.602 ± 0.047 | 0.146 ± 0.007 | 0.352 ± 0.032 | 0.453 ± 0.03 | 1.13 ± 0.066 | 1.31 ± 0.11 | 0.587 (inactive)
O=C(O)c1cc(NC(=O)c2ccc(Cl)c([N+](=O)[O-])c2)cc(C(=O)O)c1 | 1.08 ± 0.11 | 0.973 ± 0.064 | 1.02 ± 0.045 | 1.03 ± 0.19 | 1.04 ± 0.088 | 1.08 ± 0.17 | 1 (active)
O=C1OC(=O)C2C3CCC(O3)C12 (centres undefined) | 1.66 ± 0.13 | 1.45 ± 0.15 | 2.06 ± 0.2 | 1.77 ± 0.076 | 1.65 ± 0.22 | 1.72 ± 0.38 | 0.94 (active)
CCOc1ccccc1OCCCCOc1cccc(C)c1C | 0.984 ± 0.1 | 1.03 ± 0.11 | 0.982 ± 0.061 | 1 ± 0.14 | 1.08 ± 0.13 | 1.1 ± 0.27 | 1 (active)
CS(=O)(=O)NCc1cccc(Oc2ccc(F)cc2)c1 | 1.03 ± 0.066 | 0.955 ± 0.079 | 0.997 ± 0.029 | 1.1 ± 0.046 | 0.992 ± 0.061 | 1.03 ± 0.1 | 0.997 (active)
CC1ON(c2ccc(Cl)c(Cl)c2)C(=O)NC1=O (centres undefined) | 1.02 ± 0.13 | 0.886 ± 0.065 | 1.06 ± 0.11 | 1.03 ± 0.032 | 1.27 ± 0.2 | 1.49 ± 0.24 | 0.998 (active)
c1cn2cc(-c3ccc4cn[nH]c4c3)nc(Nc3ccc(N4CCOCC4)cc3)c2n1 | 0.99 ± 0.24 | 0.759 ± 0.06 | 1.25 ± 0.12 | 0.24 ± 0.015 | 0.897 ± 0.12 | 1.1 ± 0.26 | 0.978 (active)
O=C(Oc1ccc2oc(=O)sc2c1)c1ccccc1 | 0.969 ± 0.2 | 0.917 ± 0.091 | 0.862 ± 0.1 | 0.325 ± 0.017 | 1.26 ± 0.13 | 1.36 ± 0.22 | 0.632 (inactive)
COc1cc(OC)c(NC(=O)C2CCCN(c3ccc(-c4ccc(C)c(C)c4)nn3)C2)cc1Cl (centres undefined) | 1.04 ± 0.09 | 1.04 ± 0.081 | 0.93 ± 0.04 | 0.964 ± 0.052 | 1.09 ± 0.066 | 1 ± 0.15 | 1.01 (active)
CC1CC(C)CN(S(=O)(=O)CCCOc2ccc3c(c2)OCO3)C1 (centres undefined) | 1.05 ± 0.06 | 1.04 ± 0.064 | 1.01 ± 0.061 | 0.906 ± 0.03 | 1.24 ± 0.09 | 1.05 ± 0.14 | 0.956 (active)
CN(C)CCOC(c1ccccc1)c1ccccc1.Cl | 1.12 ± 0.16 | 1.11 ± 0.089 | 0.985 ± 0.11 | 0.791 ± 0.029 | 1.17 ± 0.1 | 1.03 ± 0.12 | 0.999 (active)
CC1(C)CC(=O)C2=C(C1)OC(N)=C(C#N)C2C1CC=CCC1 (centres undefined) | 1.02 ± 0.061 | 1.08 ± 0.099 | 1.11 ± 0.068 | 1.23 ± 0.041 | 1.29 ± 0.18 | 1.14 ± 0.12 | 0.9 (active)
Ic1ccc2c3ccc(I)cc3c3[nH]c(-c4ccccc4)nc3c2c1 | 1.03 ± 0.094 | 1.07 ± 0.14 | 1.11 ± 0.042 | 0.814 ± 0.054 | 1.05 ± 0.1 | 1.31 ± 0.19 | 0.995 (active)
CCOC(=O)N1CCC(=C2c3ccc(Cl)cc3CCc3cccnc32)CC1 | 1.07 ± 0.24 | 1.09 ± 0.21 | 0.953 ± 0.053 | 0.725 ± 0.04 | 1.06 ± 0.097 | 1.33 ± 0.29 | 0.989 (active)
O=C(Cc1ccccc1)NCC(O)Cn1ccccc1=O (centres undefined) | 0.84 ± 0.037 | 0.9 ± 0.12 | 1.02 ± 0.067 | 1.04 ± 0.072 | 1.26 ± 0.25 | 1.43 ± 0.42 | 1 (active)
